The results in this text go back to PubChem BioAssay (NCATS).

Results filed as inconclusive are left out. The source made the active and inactive calls. Unless noted, calls follow the shape of the dose curve; as a rule, active = well fitted curve in either direction with a large enough effect (not every such curve was filed as active); inconclusive = small, poorly fitted or top-dose-only effect, or another doubt; inactive = flat fitted curve, though single readings scatter.

Assay [1] deals with Lysosomal acid glucosylceramidase (Homo sapiens) (UniProt P04062). Briefly: Glucocerebrosidase-p2 (AID 348; in the data active = potency below about 10 µM; also: potency is read from the fitted curve at half-maximal effect). Conditions: purified GBA, blue fluorogenic substrate, 40 min. The method in brief:
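Compounds titrated from 0.6 nM upwards against 0.2 nM enzyme in pH 5.9 citric acid/KH2PO4, taurocholate, tween-20; blue fluorogenic substrate 80 uM, 40 min room temperature, stopped and read Ex 365/Em 440 for AC50.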

A short description of assay [2]: AP1 Signaling Pathway (AID 357).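 Also: ME-180 reporter cells stimulated with EGF at its EC50 level; % is scaled to controls: 0 for no effect and ±100 for the full control effect.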 Conditions: ME-180 AP-1-bla reporter, EGF-induced, beta-lactamase ratio, 5 h; at 7.69 µM (top of the series) unless noted. The method in brief:
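AP-1-bla ME-180 cells, Opti-MEM + 0.5% dialyzed FBS, plated overnight 37 °C. Cpd titration + EC50 EGF, 5 h 37 °C. CCF4 2.5 h RT; ex 405, em 460/530 ratio → %activity, AC50.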

Assay [3] addresses Cytochrome P450 1A2 (Homo sapiens) (UniProt P05177). The assay can be described thus: p450-cyp1a2 (AID 410; calls by dose curve; also: potency is read from the fitted curve at half-maximal effect). Particulars: recombinant CYP1A2, luciferin-ME demethylation, luminescence; series mostly up to 57 µM. Put shortly: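 Inhibition was calculated relative to 57 uM furafylline (full inhibition). The reaction used human CYP1A2 at 20nM with Luciferin-ME at its Km, 100uM, driven by an NADPH-regenerating system for 60 min at room temperature.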

A short description of assay [4]: NFAT Signaling Pathway (AID 444).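 Also: carbachol stimulus at about its EC50 of 1 µM final; % is scaled to controls: 0 for no effect and ±100 for the full control effect.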 Particulars: Jurkat NFAT-bla M1, carbachol, beta-lactamase ratio, 5 h; at 7.69 µM (top of the series) unless noted. Put shortly:
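Jurkat cells carrying an NFAT-driven β-lactamase reporter and co-transfected muscarinic M1 receptor were treated with compound plus carbachol (1 uM final, an EC50 level) for 5 h at 37 °C. CCF4 loading followed for 1 h at RT; 460/530 nm ratio gave %activity.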

The nature of assay [5]: Stat Signaling Pathway (AID 446).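 Also: ME-180 cervical cancer cells given 40 pM IL-6 alongside compound; SIE-controlled beta-lactamase reporter measured as 460/530 nm FRET emission ratio; % is scaled to controls: 0 for no effect and ±100 for the full control effect.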 Particulars: ME-180 SIE beta-lactamase reporter, IL-6 stimulated, 5 h; at 7.69 µM (top of the series) unless noted. Put shortly:
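Reporter line: ME-180 cervical carcinoma, SIE-beta-lactamase. Treatment: compound with 40 pM IL-6, 5 hrs, 37 C, in low-serum OPTI-MEM with 10 mM HEPES pH 7.3. Detection: 460/530 nm fluorescence.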

The target in assay [6] is Glucocorticoid receptor (Homo sapiens) (UniProt P04150). The assay can be described thus: GR-EFC Redistribution (AID 451; calls by dose curve; also: potency is read from the fitted curve at half-maximal effect). Particulars: CHO-K1 GR-EFC translocation, beta-gal luminescence, 2 h. Put shortly:
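CHO-K1 cells stably expressing nuclear-localized β-gal enzyme acceptor and GR fused C-terminally to the enzyme donor fragment; ligand-driven nuclear translocation restores β-gal by complementation. Compounds titrated up to 46 uM final, 2 h at 37 °C; luminescence read.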

The target in assay [7] is Mitogen-activated protein kinase 10 (Mus musculus) (UniProt Q61831). Briefly: JNK3 AlphaScreen Assay (AID 530).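 Also: kinase came from lysate of stimulated human HepG2 cells; % is scaled to controls: 0 for no effect and ±100 for the full control effect.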 Particulars: JNK3 lysate, c-Jun phosphorylation; series mostly up to 57.1 µM. Put shortly: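 JNK3 came from HepG2 lysates pre-activated with IL-1beta and TNF-alpha and phosphorylated biotinylated GST-cJun (1-79) at 10 uM ATP, pH 7.6, room temperature. Compounds were titrated. AlphaScreen signal used anti-phospho-cJun (Ser73) antibody.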
(In Alpha technology, singlet oxygen from a donor bead excites a nearby acceptor bead.)

The target of assay [8] is 3',5'-cyclic-AMP phosphodiesterase 4B (Homo sapiens) (UniProt Q07343). Briefly: qHTS Assay for Inhibitors of PDE-IV (AID 607; active = well fitted activation curve with a large enough effect in the main read-out, with a control signal flat, not every such curve was filed as active; also: % of control where 0% means no effect). Conditions: HEK293 ACTOne CNG channel cells, membrane potential fluorescence; series mostly up to 22.9 µM. The method in brief: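 Cell-based read-out of cAMP via a modified cyclic nucleotide-gated channel and membrane potential dye (535/590 nm) in HEK293 cells expressing PDE4 endogenously. Compounds tested up to 22.9 uM final; 100 uM RO 20-1724 reference.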
Sequence of 3',5'-cyclic-AMP phosphodiesterase 4B (Homo sapiens) (Q07343 whole entry, looked up): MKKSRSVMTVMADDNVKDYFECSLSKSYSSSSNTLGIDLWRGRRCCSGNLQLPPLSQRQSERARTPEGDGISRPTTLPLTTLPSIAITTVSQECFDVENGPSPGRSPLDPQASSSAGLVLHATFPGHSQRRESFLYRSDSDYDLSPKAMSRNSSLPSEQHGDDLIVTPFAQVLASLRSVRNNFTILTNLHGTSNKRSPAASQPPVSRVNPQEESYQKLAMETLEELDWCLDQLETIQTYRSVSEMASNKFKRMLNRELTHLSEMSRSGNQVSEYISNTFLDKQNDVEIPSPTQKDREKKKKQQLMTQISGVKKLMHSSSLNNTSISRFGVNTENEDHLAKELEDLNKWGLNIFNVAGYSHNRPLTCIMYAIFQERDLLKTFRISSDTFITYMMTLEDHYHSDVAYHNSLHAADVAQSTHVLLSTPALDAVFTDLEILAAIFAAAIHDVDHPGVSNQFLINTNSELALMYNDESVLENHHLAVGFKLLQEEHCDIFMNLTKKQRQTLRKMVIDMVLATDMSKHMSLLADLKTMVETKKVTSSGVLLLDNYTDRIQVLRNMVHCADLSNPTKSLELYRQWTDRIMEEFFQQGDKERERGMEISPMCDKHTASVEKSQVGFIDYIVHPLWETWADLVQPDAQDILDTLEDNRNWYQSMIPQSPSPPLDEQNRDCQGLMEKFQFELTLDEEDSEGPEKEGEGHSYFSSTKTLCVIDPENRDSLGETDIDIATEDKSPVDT
In general terms: Quantitative high-throughput screening tests each substance at several concentrations.

In assay [9] the target is Cytochrome P450 3A4 (Homo sapiens) (UniProt P08684). The assay can be described thus: qHTS Assay for Activators of Cytochrome P450 3A4 (AID 885; active = well fitted curve in the direction sought with a large enough effect; an effect the other way counts as inactive or inconclusive; also: nearly all actives have a fitted effect of over 65% in size; also: potency is read from the fitted curve at half-maximal effect). Particulars: recombinant CYP3A4, Luciferin-PPXE luminescence, 60 min; series mostly up to 57.1 µM. Put shortly:
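Signal was normalized against complete inhibition by 57 uM ketoconazole. The reaction used 20nM CYP3A4 with 25uM Luciferin-PPXE, 10-min compound preincubation and a 60-min NADPH-supported step at RT.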

Assay [10] in a line: qHTS Assay for Identification of Small Molecule Agonists for Hypoxia Response Element Signaling Pathway (AID 914; active = well fitted activation curve with a large enough effect in the signal ratio, with a control signal flat, not every such curve was filed as active; the % refers to the signal ratio; also: % of control where 0% means no effect). Conditions: ME-180 HRE-bla reporter, beta-lactamase ratio, CoCl2, 17 h; activation: stronger effect = higher value. Put shortly: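 ME-180 cells carrying an HRE-driven beta-lactamase reporter were treated with compounds in a titration series plus an EC50 level of CoCl2 for 17 h at 37 degrees Celsius; CCF4 readout as the 460nm/530nm ratio gave AC50 values.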

Assay [11] can be described thus: qHTS Assay for Lipid Storage Modulators (AID 1519; calls by dose curve). Particulars: Drosophila S3 cells, BODIPY lipid droplet/cell ratio, laser cytometry, cells loaded with oleic acid; for activity change, negative = inhibition: at 57.5 µM (top of the series). Put shortly:
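Cells seeded at 5,000 per well were treated with compounds over a concentration series and loaded with oleic acid (400 uM, as added). Lipid droplet fluorescence (488 nm excitation, 500-530 nm channel) was read by laser-scanning cytometry and normalized to 20 uM Triacsin C.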

The nature of assay [12]: Primary qHTS for small molecule stabilizers of the endoplasmic reticulum resident proteome: Secreted ER Calcium Modulated Protein (SERCaMP) assay (AID 1508630; active = well fitted curve in the direction sought with a large enough effect; an effect the other way counts as inactive or inconclusive; also: % is scaled to controls: 0 for no effect and ±100 for the full control effect). Conditions: SH-SY5Y GLuc-SERCaMP (Gaussia luciferase released on ER calcium loss) secretion, thapsigargin, luminescence; series mostly up to 38.4 µM. The method in brief: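 GLuc-SERCaMP-expressing SH-SY5Y cells, pretreated 16 h with compound, are challenged with thapsigargin to empty ER calcium stores; after 4 h, coelenterazine is added directly to the medium and luminescence is imaged.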

Assay [13] has as its target Cytochrome P450 2C9 (Homo sapiens) (UniProt P11712). Briefly: qHTS Assay for Inhibitors and Substrates of Cytochrome P450 2C9 (AID 883; active = well fitted curve in the direction sought with a large enough effect; an effect the other way counts as inactive or inconclusive; also: % is scaled to controls: 0 for no effect and ±100 for the full control effect; nearly all actives have a fitted effect of over 60% in size). Conditions: recombinant CYP2C9, luciferin-H luminescence, 60 min; series mostly up to 57.1 µM. Put shortly: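 CYP2C9 deoxyluciferin hydroxylation, 37C, 60 min with NADPH regeneration; 10nM enzyme, 100uM Luciferin-H (KM). Glo detection reagent stopped reaction; luminescence normalized to sulphaphenazole (57uM) full inhibition.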

Assay [14] addresses Cytochrome P450 3A4 (Homo sapiens) (UniProt P08684). Briefly: qHTS Assay for Inhibitors and Substrates of Cytochrome P450 3A4 (AID 884; active = well fitted curve in the direction sought with a large enough effect; an effect the other way counts as inactive or inconclusive; also: % is scaled to controls: 0 for no effect and ±100 for the full control effect; nearly all actives have a fitted effect of over 50% in size). Conditions: recombinant CYP3A4, Luciferin-PPXE luminescence; series mostly up to 57.1 µM. The method in brief:
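20 nM human CYP3A4 with 25 uM Luciferin-PPXE (at KM) in 200 mM KPO4, preincubated 10 min with compound; NADPH regeneration started a 60 min RT reaction. Luciferin detected by luminescence, normalized to 57 uM ketoconazole as full inhibition.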

The target in assay [15] is Cytochrome P450 2C19 (Homo sapiens) (UniProt P33261). Briefly: qHTS Assay for Inhibitors and Substrates of Cytochrome P450 2C19 (AID 899; active = well fitted curve in the direction sought with a large enough effect; an effect the other way counts as inactive or inconclusive; also: nearly all actives have a fitted effect of over 60% in size; also: potency is read from the fitted curve at half-maximal effect). Particulars: recombinant CYP2C19, luciferin-H EGE luminescence; series mostly up to 57.1 µM. The method in brief:
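In 50mM KPO4, the reaction held 5nM enzyme and KM-level (10uM) Luciferin-H EGE; it ran 60 min at 37C after NADPH regeneration and a 10 min compound preincubation. Luminescence values were scaled to 57uM ketoconazole as complete inhibition.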

Assay [16] addresses Cytochrome P450 2D6 (Homo sapiens) (UniProt P10635). The assay can be described thus: qHTS Assay for Inhibitors and Substrates of Cytochrome P450 2D6 (AID 891; active = well fitted curve in the direction sought with a large enough effect; an effect the other way counts as inactive or inconclusive; also: potency is read from the fitted curve at half-maximal effect; nearly all actives have a fitted effect of over 60% in size). Conditions: recombinant CYP2D6, luciferin-ME EGE luminescence; series mostly up to 57.1 µM. Put shortly:
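Human CYP2D6 (5 nM) with 30 uM Luciferin-ME EGE (at Km) in 100 mM KPO4, compound preincubated 10 min, then NADPH regeneration system for 60 min at room temperature. Luciferin read by luminescence; normalized to 1.43 uM quinidine.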

The mark [17] stands for this setting: measured here: cell count channel max response.
Where [18] appears, read: measured here: lipid channel max response.

Sequence of Lysosomal acid glucosylceramidase (Homo sapiens) (P04062 whole entry, looked up): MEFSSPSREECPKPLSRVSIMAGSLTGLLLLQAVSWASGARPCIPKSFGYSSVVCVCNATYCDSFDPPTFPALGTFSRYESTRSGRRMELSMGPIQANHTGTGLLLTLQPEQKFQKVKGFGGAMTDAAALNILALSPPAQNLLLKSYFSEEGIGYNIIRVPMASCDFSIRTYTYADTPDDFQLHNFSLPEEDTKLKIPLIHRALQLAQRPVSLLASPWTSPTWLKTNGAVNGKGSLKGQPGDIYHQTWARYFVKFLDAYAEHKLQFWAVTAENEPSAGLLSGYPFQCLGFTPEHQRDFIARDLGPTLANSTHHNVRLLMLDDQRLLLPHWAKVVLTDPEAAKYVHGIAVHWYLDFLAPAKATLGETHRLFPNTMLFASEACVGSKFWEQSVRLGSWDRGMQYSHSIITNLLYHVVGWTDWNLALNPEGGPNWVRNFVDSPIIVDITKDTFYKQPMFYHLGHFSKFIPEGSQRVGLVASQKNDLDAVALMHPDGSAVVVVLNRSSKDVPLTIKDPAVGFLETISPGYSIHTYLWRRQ
Sequence of Glucocorticoid receptor (Homo sapiens) (P04150 whole entry, looked up, the tested form may be a part): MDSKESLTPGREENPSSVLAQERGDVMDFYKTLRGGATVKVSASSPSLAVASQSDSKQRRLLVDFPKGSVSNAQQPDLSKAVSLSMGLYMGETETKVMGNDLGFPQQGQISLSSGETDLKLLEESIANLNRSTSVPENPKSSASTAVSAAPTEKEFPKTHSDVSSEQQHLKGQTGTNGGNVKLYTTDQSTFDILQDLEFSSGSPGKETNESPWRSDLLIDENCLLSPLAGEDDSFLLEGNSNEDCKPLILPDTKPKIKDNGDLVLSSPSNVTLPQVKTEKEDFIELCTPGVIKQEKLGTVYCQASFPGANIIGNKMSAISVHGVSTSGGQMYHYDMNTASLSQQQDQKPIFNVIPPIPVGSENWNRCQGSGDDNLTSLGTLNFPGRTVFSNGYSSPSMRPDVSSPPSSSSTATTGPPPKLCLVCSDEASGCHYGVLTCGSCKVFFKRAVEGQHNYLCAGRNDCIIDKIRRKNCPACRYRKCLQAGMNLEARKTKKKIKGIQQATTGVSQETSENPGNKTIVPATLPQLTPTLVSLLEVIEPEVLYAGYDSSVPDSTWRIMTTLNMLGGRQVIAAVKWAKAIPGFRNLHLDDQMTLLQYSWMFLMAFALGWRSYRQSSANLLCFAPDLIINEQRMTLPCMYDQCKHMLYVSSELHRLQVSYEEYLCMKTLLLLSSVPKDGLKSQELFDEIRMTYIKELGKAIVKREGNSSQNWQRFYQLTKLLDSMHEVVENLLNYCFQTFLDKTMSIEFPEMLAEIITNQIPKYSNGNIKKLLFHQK
Sequence of Cytochrome P450 3A4 (Homo sapiens) (P08684 whole entry, looked up): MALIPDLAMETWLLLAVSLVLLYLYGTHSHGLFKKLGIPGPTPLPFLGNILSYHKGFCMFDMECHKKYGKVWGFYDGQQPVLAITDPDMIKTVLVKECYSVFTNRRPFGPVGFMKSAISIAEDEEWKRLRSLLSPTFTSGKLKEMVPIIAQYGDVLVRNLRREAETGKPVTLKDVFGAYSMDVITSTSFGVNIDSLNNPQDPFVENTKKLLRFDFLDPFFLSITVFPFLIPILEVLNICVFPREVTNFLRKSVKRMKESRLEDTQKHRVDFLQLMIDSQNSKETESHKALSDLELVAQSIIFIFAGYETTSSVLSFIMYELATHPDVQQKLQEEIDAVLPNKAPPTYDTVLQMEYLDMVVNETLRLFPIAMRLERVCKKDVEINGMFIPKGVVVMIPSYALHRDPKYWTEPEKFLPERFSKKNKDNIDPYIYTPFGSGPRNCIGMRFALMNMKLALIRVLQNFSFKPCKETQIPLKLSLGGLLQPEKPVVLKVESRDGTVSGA
Sequence of Cytochrome P450 1A2 (Homo sapiens) (P05177 whole entry, looked up): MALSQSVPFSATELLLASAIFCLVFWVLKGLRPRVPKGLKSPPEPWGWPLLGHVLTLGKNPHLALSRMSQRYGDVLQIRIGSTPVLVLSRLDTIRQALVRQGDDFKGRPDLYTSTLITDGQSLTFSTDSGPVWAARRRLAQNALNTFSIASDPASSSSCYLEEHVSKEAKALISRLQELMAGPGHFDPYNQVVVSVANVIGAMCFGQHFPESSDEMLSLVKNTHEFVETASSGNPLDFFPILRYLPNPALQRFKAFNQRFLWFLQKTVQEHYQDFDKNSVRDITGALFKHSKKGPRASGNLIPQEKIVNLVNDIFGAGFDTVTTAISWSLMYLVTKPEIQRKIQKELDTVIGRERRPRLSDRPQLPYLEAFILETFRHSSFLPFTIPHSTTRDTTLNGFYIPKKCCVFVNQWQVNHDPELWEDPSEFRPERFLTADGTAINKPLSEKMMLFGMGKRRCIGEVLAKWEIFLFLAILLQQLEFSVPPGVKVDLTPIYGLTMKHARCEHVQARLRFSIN
Sequence of Cytochrome P450 2C19 (Homo sapiens) (P33261 whole entry, looked up): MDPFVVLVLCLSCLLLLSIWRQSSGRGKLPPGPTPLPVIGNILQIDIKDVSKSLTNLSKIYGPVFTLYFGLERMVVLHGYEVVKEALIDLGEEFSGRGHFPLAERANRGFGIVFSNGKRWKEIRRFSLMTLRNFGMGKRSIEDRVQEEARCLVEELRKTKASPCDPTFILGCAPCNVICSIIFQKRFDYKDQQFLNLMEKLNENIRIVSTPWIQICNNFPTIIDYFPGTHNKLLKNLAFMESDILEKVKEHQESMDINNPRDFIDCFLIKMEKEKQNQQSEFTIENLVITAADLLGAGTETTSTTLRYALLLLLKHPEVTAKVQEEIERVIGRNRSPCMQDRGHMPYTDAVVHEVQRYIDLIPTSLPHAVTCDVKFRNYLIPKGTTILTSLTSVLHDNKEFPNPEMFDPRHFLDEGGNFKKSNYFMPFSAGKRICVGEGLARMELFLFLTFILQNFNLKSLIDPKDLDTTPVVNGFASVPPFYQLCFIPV
Sequence of Cytochrome P450 2D6 (Homo sapiens) (P10635 whole entry, looked up): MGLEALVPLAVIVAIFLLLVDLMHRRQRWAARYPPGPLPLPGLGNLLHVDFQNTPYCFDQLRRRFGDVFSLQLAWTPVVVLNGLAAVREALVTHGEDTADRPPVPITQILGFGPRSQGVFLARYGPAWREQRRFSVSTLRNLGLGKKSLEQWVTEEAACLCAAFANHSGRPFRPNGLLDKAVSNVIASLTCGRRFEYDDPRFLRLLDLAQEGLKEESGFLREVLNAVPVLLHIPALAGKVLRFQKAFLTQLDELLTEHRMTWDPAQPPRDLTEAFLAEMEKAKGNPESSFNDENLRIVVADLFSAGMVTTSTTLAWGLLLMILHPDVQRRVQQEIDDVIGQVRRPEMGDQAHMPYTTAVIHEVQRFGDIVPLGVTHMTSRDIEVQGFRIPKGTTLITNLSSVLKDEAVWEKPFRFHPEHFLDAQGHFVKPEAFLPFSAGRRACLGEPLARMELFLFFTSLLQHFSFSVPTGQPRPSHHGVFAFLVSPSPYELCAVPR
Sequence of Cytochrome P450 2C9 (Homo sapiens) (P11712 whole entry, looked up): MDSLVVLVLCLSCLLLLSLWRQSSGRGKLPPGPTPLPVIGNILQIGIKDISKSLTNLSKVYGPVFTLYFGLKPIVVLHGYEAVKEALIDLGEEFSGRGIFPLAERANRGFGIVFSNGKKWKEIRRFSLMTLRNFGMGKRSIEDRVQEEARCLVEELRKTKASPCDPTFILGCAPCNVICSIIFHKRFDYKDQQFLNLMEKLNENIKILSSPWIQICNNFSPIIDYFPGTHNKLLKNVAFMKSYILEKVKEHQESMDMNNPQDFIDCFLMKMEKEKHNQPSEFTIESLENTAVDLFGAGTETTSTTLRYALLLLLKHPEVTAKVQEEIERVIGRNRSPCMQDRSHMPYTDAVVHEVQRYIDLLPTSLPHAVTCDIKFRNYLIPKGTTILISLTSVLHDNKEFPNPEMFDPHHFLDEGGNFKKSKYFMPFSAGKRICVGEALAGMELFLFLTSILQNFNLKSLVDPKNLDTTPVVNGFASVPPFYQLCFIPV

For the compound `CC(C)NC(=O)N1CC[C@@]2(CCCN(C(=O)c3cc(C(F)(F)F)cc(C(F)(F)F)c3)C2)C1`, the Potency is > 11.4 µM (inactive) in assay [1] and > 46 µM (inactive) in assay [6]. Also, the results for the activity change, negative = inhibition in assay [2], in assay [4] and in [11] were 8.49% (inactive), 9.52% (inactive) and 1.68% (inactive), respectively. Moreover, the Potency result in assay [3], in assay [8], in assay [9] and in assay [12] was “inactive” in each case. The activity, negative = inhibition in [5] was -10.1% (inactive). Moreover, the call in assay [7] was inactive. Also, the activation in assay [10] was -1.12% (inactive). The max response in assay [11] (setting [17]) turned out to be 19.4%; in assay [11] (setting [18]) it was 20.3%.
Regarding `CN(C)c1ncc2ncc(=O)n(CCC#N)c2n1`, the results for the Potency in assay [1], in [3] and in assay [6] were > 11.4 µM (inactive), 12.6 µM (active) and > 46 µM (inactive), respectively. The results for the activity change, negative = inhibition in assay [2], in assay [4] and in [11] were -12.7% (inactive), 3.55% (inactive) and 2.4% (inactive), respectively. In addition, the activity, negative = inhibition in assay [5] was -2.2% (inactive). For the same compound, in [7], the compound was classed as inactive. Also, the Potency entry in assay [13] and in assay [12] was “inactive” in each case. For the same compound, the max response in assay [11] (setting [17]) is 25.3%; in assay [11] (setting [18]), 29.8%.
For `COC(=O)N1CCC2(CC1)CN(c1ccccn1)C2`, the Potency in [1] was > 11.4 µM (inactive); in [6], > 46 µM (inactive); in assay [9] it was 25.1 µM (active). For the same compound, the activity change, negative = inhibition in [2] was -6.58% (inactive); in [4] it was -21.4% (inactive); in [11], 1.4% (inactive). The Potency result in [3], in [14] and in [12] was “inactive” each time. Also, in assay [5], the activity, negative = inhibition is 9.9% (inactive). Further, the compound was called inactive in assay [7]. Besides, the max response stood at 2.42% in assay [11] (setting [17]) and 5.09% in assay [11] (setting [18]).
Regarding `CC(=O)N1CCC[C@@]2(CCN(c3ccncc3)C2)C1`, the Potency was > 11.4 µM (inactive) in assay [1] and > 46 µM (inactive) in assay [6]. Further, the activity change, negative = inhibition in [2] is 2.82% (inactive); in assay [4], 3.22% (inactive); in [11], 2.25% (inactive). The Potency entry in assay [3], in assay [8], in [9] and in assay [12] was “inactive” each time. In addition, the activity, negative = inhibition in assay [5] is -0.448% (inactive). In assay [7], the result was inactive. The max response was determined as 8.59% in assay [11] (setting [17]) and 14.8% in [11] (setting [18]).
Take `CC(=O)N1CCC2(CC1)CN(c1ccccc1)C2`: the Potency is > 11.4 µM (inactive) in [1] and > 46 µM (inactive) in [6]. The activity change, negative = inhibition in assay [2] was 10.4% (inactive); in assay [4], 3.05% (inactive); in assay [11], 6.65% (inactive). The Potency result in assay [3], in assay [8], in [15] and in assay [12] was “inactive” each time. Moreover, the activity, negative = inhibition in [5] is 10.3% (inactive). Besides, the result in assay [7] was inactive. Further, the values for the max response in assay [11] (setting [17]) and in assay [11] (setting [18]) were 16.4% and 26.6%, respectively.
Regarding `COC(=O)N1CCC2(CCCN(Cc3ccccc3OC)C2)CC1`, the Potency in assay [1] was > 11.4 µM (inactive); in assay [6], > 46 µM (inactive); in [16], 3.16 µM (active). In addition, the activity change, negative = inhibition in [2] was -7.44% (inactive); in [4], -73.7% (active); in assay [11], -2.47% (inactive). Also, the Potency result in [3], in assay [8], in assay [9] and in [12] was “inactive” in each case. In addition, the activity, negative = inhibition in [5] is -10.7% (inactive). Moreover, in assay [7], the compound was classed as inactive. Further, the max response in [11] (setting [17]) was found to be 15.3%; in assay [11] (setting [18]), 15.9%.
For the compound `CN(C)c1ncc2ncc(=O)n(Cc3ccc(F)cc3)c2n1`, the Potency was > 11.4 µM (inactive) in assay [1], 3.98 µM (active) in [3], > 46 µM (inactive) in assay [6] and 3.16 µM (active) in [15]. The activity change, negative = inhibition in assay [2] is -9.88% (inactive); in assay [4], 4.28% (inactive); in [11] it was 2.54% (inactive). Besides, the activity, negative = inhibition in assay [5] was -10.9% (inactive). Besides, the outcome in [7] was inactive. Besides, the Potency result in [8] and in assay [12] was “inactive” throughout. Further, the max response came to 6.58% in [11] (setting [17]) and 11.9% in assay [11] (setting [18]).
